# IL-1B inflam inh: qHTS for Inhibitors of Inflammasome Signaling: IL-1-beta AlphaLISA Primary Screen | THP-1 LPS/ATP IL-1B secretion, AlphaLISA, 16 h; stronger effect = lower value | activity change, % at 57.5 µM | hit rate 4.7% among 360,000 | AID 743279, 2014; in the data active = activity change below about -50%; inconclusive = mostly about -30% to -49%
#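 Secreted IL-1B measured by AlphaLISA bead assay after 16 h compound exposure of THP-1 cells; compounds (final up to 57.5 uM) added 1 h before LPS (250 ng/mL) and ATP (1.25 mM) stimulation; lower signal means less secretion.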
# uPA generation: qHTS for Inhibitors of Cell Surface uPA Generation | Potency, µM (top dose mostly 38.3 µM), for the others: at the top dose activity change, negative = inhibition, hits mostly inhibitors | cell surface uPA generation assay, qHTS | hit rate 0.31% among 330,000; active = well fitted inhibition curve with a large enough effect; inconclusive = small, poorly fitted or top-dose-only effect; inactive = no such curve, though single readings can be large or run the other way; tested in mouse RAW 264.7 cells; also: potency is read from the fitted curve at half-maximal effect; nearly all actives have a fitted effect of over 55% in size
# HT1080-NT tox: qHTS for induction of synthetic lethality in tumor cells producing 2HG: qHTS for the HT-1080-NT fibrosarcoma cell line; HT-1080-NT fibrosarcoma viability, CellTiter-Glo ATP luminescence, 48 h; AID 686970, 2013; Potency, µM (titrated, usually from 46.1 µM), for the others: at the top dose activity, negative = less viability, hits mostly cytotoxic; hit rate 1.6% among 360,000;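 also: NT is the 2HG producing partner of a matched IDH1 knockdown line; potency is read from the fitted curve at half-maximal effect; 0% = DMSO-treated cells and -100% = media-only wells without cells; nearly all actives have a fitted effect of over 55% in size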
#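 750 cells/well, RPMI + 5% FBS; 2 h settle, compound pin-transfer, 48 h at 37 degrees C. CellTiter-Glo 10 min RT, luminescence. Normalized to DMSO and media-only wells.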
# TDP1 cell noCPT: qHTS for Inhibitors of human tyrosyl-DNA phosphodiesterase 1 (TDP1): qHTS in cells in absence of CPT | Potency, µM (doses to about 46.2 µM), for inactives: at the top dose activity change, negative = growth inhibition, usual class: inhibitors | DT40 Tdp1-/- hTDP1 cells, no CPT, ATP luminescence, 48 h | AID 686978, 2013 | hit rate 15% among 420,000; also: potency is read from the fitted curve at half-maximal effect; nearly all actives have a fitted effect of over 55% in size
#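 Chicken DT40 Tdp1-/- cells complemented with human TDP1, screened without camptothecin (DMSO vehicle only), 400 cells/well. Compounds pin-transferred, cells incubated at 37 °C for at least 48 hr. Growth read as ATP-dependent luminescence (CellTiter-Glo, 30 min at RT).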
# DT40 TDP1 CPT: qHTS for Inhibitors of human tyrosyl-DNA phosphodiesterase 1 (TDP1): qHTS in cells in presence of CPT; chicken DT40 Tdp1-/-;hTDP1 cells + 20 nM CPT, ATP luminescence, 48 h; Potency, µM (series often up to 46.2 µM), without a hit: at the top dose activity change, negative = growth inhibition, usual class: inhibitors; hit rate 12% among 420,000; AID 686979, 2013; also: potency is read from the fitted curve at half-maximal effect; nearly all actives have a fitted effect of over 55% in size
#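 Chicken DT40 Tdp1-/- cells complemented with human TDP1, 400 cells/well, exposed to compounds plus 20 nM camptothecin for at least 48 h at 37 C; viability read as ATP content by CellTiter-Glo luminescence.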
# HT1080 IDH1KD tx: qHTS for induction of synthetic lethality in tumor cells producing 2HG: qHTS for the HT-1080-IDH1KD cell line; hit rate 2% among 360,000; Potency, µM (highest dose often 46.1 µM), inactives show top-dose activity, negative = toxicity, usual class: cytotoxic; AID 686971, 2013; HT-1080 IDH1 knockdown viability, ATP luminescence, 48 h;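 also: potency is read from the fitted curve at half-maximal effect; 0% = DMSO wells and -100% = cell-free medium wells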
#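 HT-1080-IDH1KD cells (IDH1 knocked down), 750/well in RPMI with 5% FBS, treated with compound 48 h at 37 degrees C. Viability by CellTiter-Glo luminescence, normalised to DMSO and no-cell wells; concentration-response curves classed.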
# * hit, by the source's call; ? = inconclusive; / = not tested or not shown. A selection: hits, their analogues and other compounds. The true share with any hit is near 19%. Unless noted, calls follow the shape of the dose curve; as a rule, active = well fitted curve in the direction sought with a large enough effect; inconclusive = small, poorly fitted or top-dose-only effect, or another doubt; inactive = no such curve, though single readings can be large; an effect the other way counts as inactive or inconclusive. Unless noted, % is scaled to controls: 0 for no effect and ±100 for the full control effect.
SMILES,IL-1B inflam inh,uPA generation,HT1080-NT tox,TDP1 cell noCPT,DT40 TDP1 CPT,HT1080 IDH1KD tx
COc1ccccc1C(CNC(=O)c1ccc(-c2ccccc2Cl)o1)N1CCCC1 (stereo not drawn),-57*,2%,?,18µM*,23µM*,21µM*
Cc1ccc(OCCOCCn2ccnc2)c(Br)c1,-10,2%,-1%,23µM*,-26%,-7%
O=C(c1n[nH]c2ccccc12)N1CCCCC1,6,6%,1%,-5%,0%,4%
Nc1o[nH]c(=O)c1C1CCCCC1,-11,3%,-10%,3%,-10%,0%
CC(=O)c1ccc(NS(=O)(=O)c2ccc([N+](=O)[O-])cc2)cc1,-9,0%,6%,-18%,-1%,2%
Cc1ccc(C(C)C)c2oc(=O)cc(-c3ccc(-c4ccc(C(F)(F)F)cc4)cc3)c12,0,18%,9%,21µM*,15µM*,11%
CC(=O)Nc1ccc(S(=O)(=O)N[C@@H](C)C(=O)OCC(=O)c2ccc(C)cc2)cc1,2,-11%,1%,5%,-5%,-1%
CC(C#N)(NC(=O)CN1CCN(S(=O)(=O)c2cccc(F)c2)CC1)C1CC1 (stereo not drawn),-11,/,0%,6%,2%,4%
CCc1ccccc1NC(=O)CSc1nnc(-c2ccc(OC)cc2)s1,/,/,/,-20%,9%,/
O=C(NCc1ccccc1)C1Cc2c(-c3ccc4c(c3)OCO4)ccnc2O1 (stereo not drawn),60,/,?,0.73µM*,0.58µM*,0.41µM*
O=c1nc2ccccc2c2n1CC(CN1CCN(c3ccc(F)cc3)CC1)N2 (stereo not drawn),21,-4%,1%,?,1%,-1%
O=C(Nc1ccon1)C1CCN(S(=O)(=O)c2cccs2)CC1,-7,-8%,-5%,23µM*,?,-2%
CCN(CC)C(=O)C1=C(C)N(Cc2ccccc2)C(=O)C(CC(=O)NCc2ccco2)C1 (stereo not drawn),-7,/,2%,-1%,8%,10%
C=CCN=C1S/C(=C\c2ccc(N(C)C)cc2)C(=O)N1CC=C,-15,-7%,?,?,?,5%
COc1ccc(C(C)NC(=O)C2CCN(CCOc3ccc(Cl)cc3Cl)CC2)cc1OC (stereo not drawn),-24,/,23µM*,23µM*,23µM*,?
O=C(NNC(=O)C1CC2CCC1C2)c1sc2ccccc2c1Cl (stereo not drawn),-9,4%,-1%,?,?,-6%
CC(=O)Nc1nc2ccccc2n1Cc1ccc(Cl)cc1,46,-7%,?,?,23µM*,16µM*
COC(=O)[C@]1(Cc2ccccc2)N[C@H](CN(C)S(=O)(=O)c2ccc(-c3ccccc3)cc2)[C@@H]2C(=O)N(C)C(=O)[C@@H]21,-18,14%,-3%,21µM*,26µM*,-9%
COC(=O)c1ccc(NC(=O)CSc2nc(=O)n3cccc(C)c3n2)cc1,11,-3%,-8%,?,18µM*,-3%
CN(C)CCCNc1nccc(N2CCN(C)CC2)n1,/,/,/,-13%,-26%,/
Cc1noc(C)c1C(=O)N1CCCC(C)(C(=O)NS(=O)(=O)C2CC2)C1 (stereo not drawn),25,/,0%,?,-30%,23%
O=C(Nc1ccccc1)c1cccc(S(=O)(=O)N2CCCCC2)c1,15,-4%,-2%,8%,-26%,1%

# Assay outcomes deposited in PubChem BioAssay by National Center for Advancing Translational Sciences (NCATS).
